High-throughput results: PubChem, National Center for Advancing Translational Sciences (NCATS)
An excerpt weighted towards active compounds, which were near 18% of everything screened.
LDHA inh: LDHA (human) enzyme inhibition; activity change, % (values are at about 110 or 230 µM); purified LDHA, NADH/diaphorase-resazurin fluorescence; hits give low values; P00338; actives 0.15% (n = 480,000); in the data active = activity change below about -30%; inconclusive = mostly about -25% to -30%;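 note: plate controls were DMSO wells for no effect and wells without enzyme for full effect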
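LDH5 2 nM; NADH 0.06 mM, pyruvate 0.2 mM; 200 mM Tris pH 7.4, EDTA, Tween-20; 5 min RT. Detection: diaphorase 0.133 mg/mL + resazurin 37 µM, fluorescence ex540/em590 at 0 and 20 min; normalized to enzyme-free and DMSO wells.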
TDP1 cell CPT: DT40-hTDP1 cell growth loss with CPT | chicken DT40 Tdp1-/-;hTDP1 cells + 20 nM CPT, ATP luminescence, 48 h | Potency, µM (doses to about 46.2 µM), without a hit: at the top dose activity change, negative = growth inhibition, usual class: inhibitors | actives 12% (n = 420,000) | AID 686979; note: potency is the fitted concentration of half-maximal effect; nearly all actives have a fitted effect of over 55% in size
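Chicken DT40 Tdp1-/- cells complemented with human TDP1, 400 cells/well, exposed to compounds plus 20 nM camptothecin for at least 48 h at 37 C; viability read as ATP content by CellTiter-Glo luminescence.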
RORgamma inh: blocks mouse ROR gamma transcriptional activity; P51450; Drosophila S2 Gal4-RORgamma UAS-luciferase reporter, 20 h; Potency, µM (doses to about 53.6 µM), for inactives: top-dose activity change, negative = inhibition, most hits filed as inhibitors; actives 5.4% (n = 310,000); AID 2551; note: potency is the fitted concentration of half-maximal effect; nearly all actives have a fitted effect of over 60% in size
Target sequence (P51450 whole entry, looked up, the tested form may be a part): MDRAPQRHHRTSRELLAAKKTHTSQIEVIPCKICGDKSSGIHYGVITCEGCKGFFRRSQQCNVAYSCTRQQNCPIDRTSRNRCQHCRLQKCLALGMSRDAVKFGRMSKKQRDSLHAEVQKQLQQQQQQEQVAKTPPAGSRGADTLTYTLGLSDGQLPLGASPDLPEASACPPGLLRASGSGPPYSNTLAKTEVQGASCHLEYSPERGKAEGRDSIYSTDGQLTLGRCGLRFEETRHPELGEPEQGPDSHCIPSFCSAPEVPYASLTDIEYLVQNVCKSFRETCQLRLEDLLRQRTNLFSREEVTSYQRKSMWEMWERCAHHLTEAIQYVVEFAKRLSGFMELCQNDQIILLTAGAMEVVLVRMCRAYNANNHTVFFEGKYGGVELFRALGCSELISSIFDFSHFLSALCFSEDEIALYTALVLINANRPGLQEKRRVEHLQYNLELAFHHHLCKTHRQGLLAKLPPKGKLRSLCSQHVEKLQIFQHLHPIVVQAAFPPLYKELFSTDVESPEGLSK
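Luciferase reporter read in Schneider cells carrying Gal4-RORγ (mouse) and UAS-Photinus luciferase; cells given compound 1 h before 700 uM copper sulfate induction, then incubated 20 h at ambient temperature.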
Gal4-VP16 FLuc: counter-screen for ROR gamma inhibitors: Gal4-VP16 reporter | AID 2546 | Drosophila S2 Gal4-VP16 UAS-luciferase, luminescence, 20 h | Potency, µM (titrated, usually from 53.6 µM), for inactives: at the highest dose activity, negative = inhibition, usual class: inhibitors | actives 3.5% (n = 310,000);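 note: Gal4-VP16 expression switched on by copper sulfate through the metallothionein promoter; potency is the fitted concentration of half-maximal effect; nearly all actives have a fitted effect of over 50% in size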
IL1B secr inh: inflammasome signaling inhibition, IL-1 beta readout | THP-1 LPS/ATP IL-1B secretion, AlphaLISA, 16 h; hits give low values | activity change, % at 57.5 µM | actives 4.7% (n = 360,000) | AID 743279; in the data active = activity change below about -50%; inconclusive = mostly about -30% to -49%
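THP-1 cells pretreated 1 hr with compounds (up to 57.5 uM final), then stimulated with LPS (250 ng/mL final) plus ATP (1.25 mM final); secreted IL-1B measured by AlphaLISA after 16 hr, decreased signal indicating inhibition.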
DT40 TDP1 no CPT: qHTS for Inhibitors of human tyrosyl-DNA phosphodiesterase 1 (TDP1): qHTS in cells in absence of CPT | actives 15% (n = 420,000) | DT40 Tdp1-/- hTDP1 cells, no CPT, ATP luminescence, 48 h | Potency, µM (series often up to 46.2 µM), for the others: at the top dose activity change, negative = growth inhibition, hits mostly inhibitors | AID 686978, 2013; note: potency is the fitted concentration of half-maximal effect; nearly all actives have a fitted effect of over 55% in size
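Seeded 400 DT40-hTDP1 cells/well (vehicle DMSO, no 20 nM CPT); pinned compounds; ≥48 hr at 37 °C; CellTiter-Glo luminescence as viability measure.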
* marks the source's active call; other numbers are inactive results; i = inactive; u = inconclusive; x = no result given; [ ] = dose if it differs, or a comment. Unless noted, calls come from the whole dose curve; as a rule, active = well fitted curve in the direction sought with a large enough effect; inconclusive = small, poorly fitted or top-dose-only effect, or another doubt; inactive = no such curve, though single readings can be large; an effect the other way counts as inactive or inconclusive. Unless noted, % is set by controls: 0 for no effect and ±100 for the full control effect.

SMILES	LDHA inh	TDP1 cell CPT	RORgamma inh	Gal4-VP16 FLuc	IL1B secr inh	DT40 TDP1 no CPT
Cc1ccc(C)c(N(C(=O)CCC(=O)Nc2cc(C)on2)C(C(=O)NC2CCCC2)c2ccco2)c1 (configuration not stated)	-3.5	16.4µM*	41.4%	-3.3%	-6.2	23.1µM*
CNc1nnc(C(F)(F)F)s1	-5.6	5.2%	21.8%	21.3%	x	-3.6%
CCC(CC)c1nnc(NC(=O)Cc2c[nH]c3ccccc23)s1	0.8	25.9µM*	x	x	1.5	23.1µM*
CC(C)Cc1ccc(C(C)NC(=O)C2CCC2)cc1 (configuration not stated)	4.1	x	x	x	x	x
Fc1ccc(C(c2nnnn2C2CCCC2)N2CCN(Cc3ccccc3)CC2)cc1 (configuration not stated)	-2.7	18.4µM*	11.0%	4.9%	-53.6*	u
Cc1nc2nc(CC(=O)Nc3ccccc3)nn2c(C)c1Cc1ccccc1Cl	7.6	x	x	x	x	x
COc1ccc(S(=O)(=O)Nc2ccccc2OC)cc1C	-3.9	-6.0%	4.4%	-2.5%	-1.0	-25.2%
Cc1ccccc1Nc1cccc2nonc12	0.7	1.8%	-44.1%	u	-51.8*	-24.7%
COC(=O)[C@@]1(Sc2ccc(C)cc2)CC(=O)N(c2ccc(Cl)cc2)[C@@H]1c1ccccc1	-0.6	u	x	x	18.0	20.6µM*
CCc1nc2ccccc2c(C(=O)OCc2nnc(-c3ccccc3)o2)c1C	-5.3	18.4µM*	16.9%	-10.1%	2.1	u
COc1ccc(N(CC(=O)Nc2cccc(C)c2)S(=O)(=O)c2c(C)noc2C)cc1	0.4	u	12.7%	6.7%	8.1	2.91µM*
CC(=O)c1cccc(NC(=O)c2ccc(NS(C)(=O)=O)cc2)c1	-4.6	3.6%	-0.7%	7.4%	13.5	-13.5%
c1ccc(C(c2ccccc2)N2CCN(Cc3nnnn3C3CCCC3)CC2)cc1	0.9	u	23.1%	-2.3%	-14.2	16.4µM*
C[C@H]1COc2c(N3CCN(C)CC3)c(F)cc3c(=O)c(C(=O)O)cn1c23	-2.3	u	3.2%	-2.4%	-9.3	9.2µM*
CCc1cccc(CC)c1NC(=O)CSc1nc2ccc(N3C(=O)C4C(C3=O)[C@H]3C=C[C@@H]4C3)cc2s1 (some centres not stated)	u	u	88.4%	-9.7%	-5.9	8.2µM*
CCN(CC)c1ccc(/C=N/NC(=O)Cc2cccs2)c(O)c1	2.9	4.61µM*	0.178µM*	0.562µM*	66.0	5.17µM*
COc1ccc(NC(=O)c2cc3c(COC(C)=O)cnc(C)c3oc2=Nc2cccc(C(=O)O)c2)c(OC)c1	-0.9	-23.1%	0.5%	-8.8%	19.1	25.9µM*
Nc1cc(S(=O)(=O)N2CCOCC2)ccc1Oc1cccc(Br)c1	-1.5	u	x	x	-61.0*	u
COc1cc(/C=N/NC(=O)c2cc(-c3cccc(Br)c3)nc3ccccc23)cc(OC)c1O	-1.0	20.6µM*	x	x	44.3	u
c1csc(CNCCC2CCCCC2)c1	9.0	x	x	x	x	x
CCCc1ccc(-c2cc(C(=O)N3CCN(c4ccccn4)CC3)c3ccccc3n2)cc1	-9.2	u	11.2µM*	14.1µM*	-1.3	18.4µM*
Cc1cccc(C(=O)Nc2ccccc2C(=O)NCc2ccccc2)n1	-1.6	x	x	x	x	x
COCC(C)NCc1cc2ccc(OC)cc2nc1N1CCN(c2ccc(F)cc2)CC1 (configuration not stated)	x	-5.8%[9.04 µM]	x	x	x	13µM*
CCOc1ccccc1NC(=O)CSc1ccc(-c2sc(C)nc2C)nn1	0.9	20.6µM*	12.1%	-20.2%	i	16.4µM*
CCC(=O)O/N=C(\N)c1ccc(Oc2cc(C)c(Cl)c(C)c2)c([N+](=O)[O-])c1	-3.3	-13.0%	35.0%	-14.2%	-18.2	u
SMILES	LDHA inh	TDP1 cell CPT	RORgamma inh	Gal4-VP16 FLuc	IL1B secr inh	DT40 TDP1 no CPT
Cc1cccc(N2C(=O)CC(SC(=Nc3ccccc3)Nc3ccccc3)C2=O)c1 (configuration not stated)	-6.2	u	-34.9%	1.4%[0.365 µM]	-22.3	u
CCOC(=O)N1CCc2c(sc3c2c(=O)n(Cc2ccccc2)c(=O)n3Cc2ccccc2Cl)C1	-17.1	u	x	x	x	u
Cc1ccsc1/C=N/NC(=O)CSCc1ccc(Cl)cc1	-4.4	-3.3%	11.2µM*	10µM*	-11.2	-11.2%
COc1ccc(-n2ncc3c(NC(C)C)ncnc32)cc1	-7.4	-1.4%	11.2µM*	u	0.0	u
CC(C)c1ccc(OCc2ccc(C(=O)N3CCN(c4ccccn4)CC3)cc2)cc1	-0.1	u	u	u	-1.9	20.6µM*
CC(C)C[C@H](NC(=O)c1nc[nH]c1C(=O)N1CCNCC1)C(=O)OC(C)(C)C	-5.3	-16.9%	x	x	-18.7	7.0%
O=S(=O)(N/N=C/c1ccccc1OCc1ccc(Cl)cc1)c1ccccc1	-2.4	u	29.5%	-2.4%	5.5	u
C=CCn1c(SCCN2C(=O)c3ccccc3C2=O)nc2scc(-c3ccc(F)cc3)c2c1=O	-1.2	-10.7%	x	x	0.0	-3.9%
COc1cccc(N=c2oc3c(C)ncc(CO)c3cc2C(=O)Nc2ccccc2OC)c1	x	x	-0.1%	-5.7%	x	x
CCCc1cc(=O)[nH]c(SCc2nc(-c3ccc(F)cc3)no2)n1	-4.7	x	x	x	x	x
Cc1ccc(-c2cc(C(=O)NC3CCCCC3C)c3ccccc3n2)cc1C (configuration not stated)	-20.2	x	x	x	x	x
CCOc1ccc(C(=O)Nc2ccc(C(=O)N3CCOCC3)cc2)c(OCC)c1	-6.7	u	-12.3%	-4.2%	i	13µM*
Clc1ccc(Nc2nc(-c3cccnc3)cs2)cc1	-7.9	-14.0%	46.1%	-4.6%	5.0	u
Nc1cccc(OCC2CCCO2)c1 (configuration not stated)	7.3	x	x	x	x	x
CCC(=O)NC(=S)Nc1ccccc1C(F)(F)F	-5.6	-5.0%	x	x	17.2	-20.6%
O=C(Cc1ccccc1)Nc1ccc(N2CCCCC2)cc1	0.3	u	-11.6%	-13.5%	-22.5	18.1%
CCc1c(C)sc2c1CCN(C(=O)Nc1cc(C)cc(C)c1)C2c1ccccc1 (configuration not stated)	-0.5	3.66µM*	x	x	x	8.2µM*
